Assay results as given in PubChem BioAssay.
Several values for one entry are separate records, joined by “and”; a condition that tells them apart may be missing. Equal values may be shown once. Activity calls are given as the source filed them.

Legend:
[1] = small molecules captured by biotinylated probe aFSTL3 – biochemical, small-molecule microarray, fluorescence 635/667, stem cell growth factor project, primary screen (AID 1064); conditions: higher = more signal; small-molecule microarray, probe aFSTL3, fluorescence unless noted;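 also: measures binding of the biotinylated anti-FSTL3 antibody to printed compounds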
[2] = binders from COS7 lysate, DM2A8 probe, primary screen, torsin A project, cell lysate, small-molecule microarray, fluorescence 635/667 (AID 1065); conditions: higher = more signal; small-molecule microarray, COS7 cell lysate, probe DM2A8, fluorescence, COS7 lysate expressing mutant human TOR1A unless noted
[3] = small molecules captured by biotinylated probe aFGF2 – biochemical, small-molecule microarray, fluorescence 635/667, stem cell growth factor project, primary screen (AID 1067); conditions: higher = more signal; small-molecule microarray, probe aFGF2, fluorescence unless noted;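 also: measures binding of biotinylated aFGF2 protein to printed compounds on slides; z-score merges feature fluorescence and signal-to-noise across triplicate slides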
[4] = small molecules captured by biotinylated probe aFGF10 – biochemical, small-molecule microarray, fluorescence 635/667, stem cell growth factor project, primary screen (AID 1071); conditions: higher = more signal; small-molecule microarray, probe aFGF10, fluorescence unless noted;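 also: score merges 667 nm spot intensity and signal to noise from triplicate slides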
[5] = molecular target: Neurogenic locus notch homolog protein 2 (Homo sapiens) (UniProt Q04721); test: small molecules binding Notch2 protein – biochemical, small-molecule microarray, 635 nm fluorescence, stem cell growth factors, primary screen (AID 1073); conditions: higher = more signal
Sequence of Neurogenic locus notch homolog protein 2 (Homo sapiens) (Q04721 whole entry, looked up, canonical isoform): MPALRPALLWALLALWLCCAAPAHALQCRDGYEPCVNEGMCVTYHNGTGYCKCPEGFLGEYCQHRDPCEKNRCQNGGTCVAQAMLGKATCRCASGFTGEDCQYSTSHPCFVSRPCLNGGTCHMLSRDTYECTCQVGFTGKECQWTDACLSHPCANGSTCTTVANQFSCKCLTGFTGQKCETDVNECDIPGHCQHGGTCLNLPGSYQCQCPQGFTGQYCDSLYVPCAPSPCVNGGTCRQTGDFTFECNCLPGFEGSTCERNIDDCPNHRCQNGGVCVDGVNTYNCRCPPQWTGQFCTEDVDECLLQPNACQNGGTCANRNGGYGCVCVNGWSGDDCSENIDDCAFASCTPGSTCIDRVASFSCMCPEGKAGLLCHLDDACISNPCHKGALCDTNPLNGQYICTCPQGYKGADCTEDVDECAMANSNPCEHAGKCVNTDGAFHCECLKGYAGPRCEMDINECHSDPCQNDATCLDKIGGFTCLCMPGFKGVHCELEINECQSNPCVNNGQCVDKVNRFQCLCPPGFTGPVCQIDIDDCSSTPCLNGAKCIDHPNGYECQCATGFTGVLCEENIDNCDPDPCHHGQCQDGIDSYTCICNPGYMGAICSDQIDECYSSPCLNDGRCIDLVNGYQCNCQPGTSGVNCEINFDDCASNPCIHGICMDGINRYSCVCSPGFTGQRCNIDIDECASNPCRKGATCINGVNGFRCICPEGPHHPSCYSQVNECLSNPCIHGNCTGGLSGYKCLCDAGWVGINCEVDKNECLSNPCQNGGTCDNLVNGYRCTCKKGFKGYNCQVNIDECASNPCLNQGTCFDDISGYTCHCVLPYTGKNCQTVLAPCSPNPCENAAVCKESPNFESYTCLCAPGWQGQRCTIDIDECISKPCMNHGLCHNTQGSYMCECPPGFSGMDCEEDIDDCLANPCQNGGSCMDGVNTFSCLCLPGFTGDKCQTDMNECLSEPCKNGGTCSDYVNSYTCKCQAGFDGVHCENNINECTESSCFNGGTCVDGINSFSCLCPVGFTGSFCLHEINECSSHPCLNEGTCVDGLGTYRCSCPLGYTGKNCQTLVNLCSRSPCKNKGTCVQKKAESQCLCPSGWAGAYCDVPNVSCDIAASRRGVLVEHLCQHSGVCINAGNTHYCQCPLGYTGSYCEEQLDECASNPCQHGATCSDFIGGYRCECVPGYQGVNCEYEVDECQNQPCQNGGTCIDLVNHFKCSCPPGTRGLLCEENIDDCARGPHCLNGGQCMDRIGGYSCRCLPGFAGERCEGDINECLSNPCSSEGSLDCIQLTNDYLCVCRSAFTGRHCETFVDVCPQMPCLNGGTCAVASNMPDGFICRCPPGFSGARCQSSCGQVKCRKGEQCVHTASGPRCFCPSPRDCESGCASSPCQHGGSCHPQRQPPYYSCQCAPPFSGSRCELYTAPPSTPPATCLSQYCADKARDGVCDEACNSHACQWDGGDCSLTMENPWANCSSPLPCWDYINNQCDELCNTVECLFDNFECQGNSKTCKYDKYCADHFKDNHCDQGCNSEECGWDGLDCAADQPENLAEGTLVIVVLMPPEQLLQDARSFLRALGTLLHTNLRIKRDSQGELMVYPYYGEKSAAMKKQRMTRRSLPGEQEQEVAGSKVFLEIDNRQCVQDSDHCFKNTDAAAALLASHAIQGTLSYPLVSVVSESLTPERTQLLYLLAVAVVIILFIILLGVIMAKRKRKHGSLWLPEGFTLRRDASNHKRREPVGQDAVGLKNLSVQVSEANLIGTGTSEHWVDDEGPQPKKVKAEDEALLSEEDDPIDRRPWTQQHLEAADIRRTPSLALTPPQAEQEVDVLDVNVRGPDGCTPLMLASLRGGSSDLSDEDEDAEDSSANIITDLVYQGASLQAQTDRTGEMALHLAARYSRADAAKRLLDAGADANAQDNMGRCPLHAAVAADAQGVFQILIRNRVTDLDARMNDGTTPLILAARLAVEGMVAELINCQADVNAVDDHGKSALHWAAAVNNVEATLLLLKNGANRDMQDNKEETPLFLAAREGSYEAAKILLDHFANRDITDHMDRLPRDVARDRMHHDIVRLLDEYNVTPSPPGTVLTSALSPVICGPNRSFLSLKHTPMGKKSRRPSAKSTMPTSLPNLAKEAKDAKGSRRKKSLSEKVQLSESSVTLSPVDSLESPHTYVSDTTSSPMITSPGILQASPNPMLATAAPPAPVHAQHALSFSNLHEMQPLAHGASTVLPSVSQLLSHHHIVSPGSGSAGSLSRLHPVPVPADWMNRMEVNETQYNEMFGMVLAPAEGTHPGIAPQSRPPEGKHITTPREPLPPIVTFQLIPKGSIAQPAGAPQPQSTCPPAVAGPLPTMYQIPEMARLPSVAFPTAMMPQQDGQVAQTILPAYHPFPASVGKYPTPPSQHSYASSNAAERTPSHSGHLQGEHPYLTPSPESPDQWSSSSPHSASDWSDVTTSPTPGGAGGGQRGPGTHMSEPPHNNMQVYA

[6] = molecular target: Pro-neuregulin-1, membrane-bound isoform (Homo sapiens) (UniProt Q02297); test: small molecules binding neuregulin-1 protein – biochemical, small-molecule microarray, fluorescence 635/667, psychiatric disease protein project, primary screen (AID 1075); conditions: NRG1 binding, 635 nm fluorescence, higher = more signal;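 also: score combines 667 nm spot fluorescence with signal to noise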
Sequence of Pro-neuregulin-1, membrane-bound isoform (Homo sapiens) (Q02297 whole entry, looked up, the tested form may be a part, canonical isoform): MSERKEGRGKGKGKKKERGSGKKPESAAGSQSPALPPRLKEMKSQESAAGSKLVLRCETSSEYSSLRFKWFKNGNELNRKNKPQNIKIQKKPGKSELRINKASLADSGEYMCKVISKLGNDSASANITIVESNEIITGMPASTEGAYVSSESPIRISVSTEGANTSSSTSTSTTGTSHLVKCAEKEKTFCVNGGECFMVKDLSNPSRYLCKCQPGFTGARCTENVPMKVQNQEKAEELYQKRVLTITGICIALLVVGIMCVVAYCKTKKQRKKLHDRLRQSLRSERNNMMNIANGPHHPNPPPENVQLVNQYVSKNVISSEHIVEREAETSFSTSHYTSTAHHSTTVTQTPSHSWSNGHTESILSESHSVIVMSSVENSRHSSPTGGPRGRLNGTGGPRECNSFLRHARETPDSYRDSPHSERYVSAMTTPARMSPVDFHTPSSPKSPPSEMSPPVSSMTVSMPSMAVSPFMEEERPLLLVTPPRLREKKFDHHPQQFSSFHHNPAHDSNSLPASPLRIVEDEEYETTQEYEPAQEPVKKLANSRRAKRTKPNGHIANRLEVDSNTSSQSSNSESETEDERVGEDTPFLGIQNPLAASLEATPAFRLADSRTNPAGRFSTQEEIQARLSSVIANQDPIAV

[7] = test system: Neuregulin-1 EGF-like domain; test: small molecules binding NRG1 EGF domain – biochemical, small-molecule microarray, 635 nm fluorescence, primary screen (AID 1081); conditions: higher = more signal;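 also: binding of the protein to compounds printed on small-molecule microarray slides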
[8] = FRG1 expression reporter modulators in myotubes – cell-based, C2C12 myotubes, firefly/Renilla luciferase, luminescence, FRG1 inhibition for FSHD, primary screen (AID 1084); conditions: FRG1 promoter luciferase; higher = more signal, called active from +8 up or from −8 down unless noted
[9] = small molecules captured by biotinylated probe aFST – biochemical, small-molecule microarray, fluorescence 635/667, stem cell growth factor project, primary screen (AID 1086); conditions: higher = more signal;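 also: score merges 667 nm fluorescence with signal-to-noise of each printed compound spot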
[10] = binders of probe aHhip on microarray, primary screen, stem cell growth factor project, biochemical, small-molecule microarray, fluorescence 635/667 (AID 1087); conditions: higher = more signal;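 also: score merges spot fluorescence at 667nm with spot signal to noise ratio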

| SMILES | composite z-score [1] | composite z-score [2] | composite z-score [3] | composite z-score [4] | composite z-score [5] | composite z-score [6] | composite z-score [7] | z-score [8] | composite z-score [9] | composite z-score [10] |
| --- | --- | --- | --- | --- | --- | --- | --- | --- | --- | --- |
| CCOC(=O)[C@H]1CC=C2C(=O)Oc3ccccc3[C@@H]21 | 0.0468 | -0.775 | -0.083 | -0.491 | -0.316 | 0.833 | -0.169 | 0.48 (inactive) | -0.203 | -0.0645 |
| CCc1cc2c(nc1CC)CCN(CCC(C)=NOC)C2 | 0.515 | 0.974 | -0.0097 | 0.324 | 0.608 | 0.0159 | 0.763 | 2.07 (inactive) | 0.497 | 0.113 |
| CN1CCC(c2ccc(CO)cc2)=CC1c1cccs1 (stereo not given) | -0.182 | -0.191 | -0.128 | -0.53 | -0.131 | 0.0188 | 1.04 | 1.68 (inactive) | 0.13 | -0.134 |
| CCCc1cc2c(n1Cc1ccc(C)cc1)C(C)C1CN(C(=O)c3ccccc3)C(C)(C(=O)OC)C21 (stereo not given) | 1.37 | 1.32 | 0.459 | 1.14 | 1.43 | 1.32 | 1.08 | -0.876 (inactive) | 1.95 | 0.321 |
| COC(=O)[C@H]1[C@H](c2ccccc2)C(=O)[C@]2(O)c3ccccc3O[C@@]12c1ccccc1 | -0.521 | 0.824 | -0.0894 | 0.273 | 0.472 | 0.113 | 0.348 | -2.68 (inactive) | -0.12 | -0.236 |
| OCc1ccc(C2=CC(c3cccs3)N(Cc3cccc(OC(F)(F)F)c3)CC2)cc1 (stereo not given) | -0.0593 | 0.466 | -0.0996 | -0.242 | -0.515 | 0.764 | 0.536 | -0.39 (inactive) | -0.0002 | 0.0908 |
| CCCc1cc2c(n1Cc1cccc(Cl)c1)C(C)C1CN(C(=O)c3ccccc3)C(C)(C(=O)OC)C21 (stereo not given) | 1.04 | 0.49 | 0.169 | 0.241 | 1.51 | 1.92 | 1.11 | 0.703 (inactive) | 0.578 | 0.192 |
| CC1N(P(=O)(c2ccccc2)c2ccccc2)CC(O)(c2ccccc2)CC12CC2 (stereo not given) | 0.401 and 0.0381 | -1.21 and -0.157 | 0.0161 and 0.221 | 0.309 and 0.352 | 0.621 and 1.54 | 2 and 1.82 | 1.41 and 0.526 | 2.45 (inactive) and -0.78 (inactive) | -0.0551 and 1.02 | 0.238 and 0.535 |
| COC(=O)NCC=Cc1nc(CCC=CC(=O)O[C@H]2CC3CC(=O)O[C@@H](C=CCC(C)C)C[C@@H]4CC[C@H](C)[C@@H](C[C@@H](OC)C[C@H](C2)O3)O4)co1 | -0.117 | -0.381 | -0.114 | -0.328 | -0.896 | -0.657 | -0.905 | 0.524 (inactive) | -0.15 | -0.12 |
| COC(=O)C1(C)C=C2C(=C(C)C(=O)C2C)CN1 (stereo not given) | 1.28 | -0.297 | -0.0627 | -0.195 | -0.483 | 0.367 | 1.55 | 3.71 (inactive) | 0.706 | 0.107 |
| CN1CCc2nc(CO)c(CO)cc2C1 | -0.304 | 0.267 | -0.0982 | 0.401 | 0.528 | 0.0016 | 0.611 | 0.294 (inactive) | 0.242 | 0.0881 |
| COC(=O)[C@H]1[C@@H](O)[C@@]2(O)c3c(OC)cc(OC)cc3O[C@@]2(c2ccc(OC)cc2)[C@@H]1c1ccccc1 | -0.327 | 0.287 | -0.0894 | 0.52 | 0.514 | 0.167 | 0.357 | 0.128 (inactive) | 0.0836 | -0.152 |
| C=C(CC1(CNP(=O)(c2ccccc2)c2ccccc2)CC1)c1ccccc1 | 0.019 | -0.115 | 0.179 | 0.33 | 0.777 | 1.69 | 0.525 | -3.35 (inactive) | 0.622 | -0.0618 |
| C=C(CC1(C(C)NP(=O)(c2ccccc2)c2ccccc2)CC1)c1ccccc1 (stereo not given) | 0.21 | -0.954 | 0.208 | 0.851 | 1.01 | 1.16 | 0.714 | -3.03 (inactive) | 0.881 | 0.113 |
| CCCc1cc2c(n1CCO)C(C)C1CN(C(=O)c3ccccc3)C(C)(C(=O)OC)C21 (stereo not given) | 1.44 | 1.73 | 0.374 | 0.0514 | 1.66 | 1.21 | 1.14 | 2.02 (inactive) | 1.44 | 0.593 |
| CCCC[C@@H]1C[C@H]1[C@@H](NP(=O)(c1ccccc1)c1ccccc1)c1ccc(Cl)cc1 | 1.68 | -1.94 | -0.129 | -0.0013 | -0.438 | 0.291 | 0.142 | 0.695 (inactive) | -0.22 | -0.0994 |

| SMILES | composite z-score [1] | composite z-score [2] | composite z-score [3] | composite z-score [4] | composite z-score [5] | composite z-score [6] | composite z-score [7] | z-score [8] | composite z-score [9] | composite z-score [10] |
| --- | --- | --- | --- | --- | --- | --- | --- | --- | --- | --- |
| COC(=O)[C@@]1(Cc2ccccc2)[C@H]2c3cc(C(=O)N(C)C)n(C)c3C[C@H]2CN1C(=O)c1ccccc1 | 0.739 | -0.389 | 0.175 | 0.536 | 1.59 | 2.02 | 1.14 | 1.51 (inactive) | 0.566 | 0.189 |
| CCOC(=O)[C@H]1CC=C2C(=O)Oc3ccc(Br)cc3[C@@H]21 | 0.165 | 0.384 | -0.161 | -0.332 | -0.664 | 0.994 | 0.727 | -0.818 (inactive) | -0.598 | -0.134 |
| O=P(c1ccccc1)(c1ccccc1)N1CC2(CC2)CC(O)(c2ccccc2)C1 (stereo not given) | 0.234 | -0.86 | 0.0316 | 0.862 | 1.65 | 0.963 | 1.33 | -2.28 (inactive) | 0.553 | 0.21 |
| CCCC=C(CCC)[C@@H](NP(=O)(c1ccccc1)c1ccccc1)c1ccccc1 | -0.335 | 0.0595 | 0.0354 | 0.33 | 1.25 | -0.0154 | 0.318 | -0.763 (inactive) | 0.714 | 0.408 |
| COC(=O)[C@@]1(Cc2ccccc2)[C@H]2c3cc(C(=O)N(C)C)[nH]c3C[C@H]2CN1C(=O)c1ccccc1 | 0.469 | -0.365 | -0.0063 | -0.12 | 0.335 | 1.03 | 0.954 | 1.82 (inactive) | -0.0765 | 0.0176 |
| c1ccc(-c2cc3c(nc2-c2ccccc2)CCNC3)cc1 | 0.0329 | -0.112 | -0.0494 | -0.296 | -0.634 | -0.0361 | -0.969 | -0.148 (inactive) | 0.0294 | -0.374 |
| C[C@@H]1Cc2c(cnc3c2CN(C)CC3)CO1 | -0.0578 | 0.442 | -0.105 | 0.0502 | -0.163 | -0.93 | -0.206 | -0.989 (inactive) | 0.0686 | 0.312 |
| C[C@H]1O[C@H]2C3=C(C(=O)[C@@H]4O[C@@H]4[C@@H]3O)[C@@H]1[C@@H]1[C@@H](C)OC=C3[C@@H](O)[C@H]4O[C@H]4C(=O)[C@]312 | -0.294 | 0.0164 | -0.102 | -0.494 | -0.468 | -0.48 | -0.894 | -2.19 (inactive) | -0.293 | -0.0994 |
| COc1cc2c(cc1O)C=[N+](C)CC2 | -0.0131 | -0.532 | -0.172 | -0.17 | -0.718 | -0.835 | -0.286 | -1.13 (inactive) | 0.169 | -0.639 |
| OCc1ccc(C2=CC(C3CC3)N(Cc3sc4ccccc4c3Cl)CC2)cc1 (stereo not given) | 0.0908 | 1.02 | -0.107 | 0.261 | 0.166 | 0.503 | 1.14 | -1.71 (inactive) | 0.19 | -0.0296 |
| COc1cc2c(cc1O)C(C)N(C)CC2 (stereo not given) | 0.661 | -0.144 | -0.0345 | -0.021 | 0.358 | -0.0581 | 1.14 | -1.13 (inactive) | -0.0662 | 0.176 |
| COC(=O)[C@H]1C(=O)c2ccccc2O[C@@](C(=O)OC)(c2ccccc2)[C@@H]1c1ccccc1 | -0.384 | -0.262 | -0.149 | 0.179 | 0.343 | -0.454 | -1.02 | -0.748 (inactive) | -0.204 | -0.134 |
| CN1CCC(c2ccc(CO)cc2)=CC1C1CC1 (stereo not given) | -0.394 | -0.0038 | -0.158 | -0.301 | -0.616 | -0.292 | 0.839 | 0.666 (inactive) | -0.337 | -0.164 |
| CCCc1cc2c(n1Cc1ccco1)C(C)C1CN(C(=O)c3ccccc3)C(C)(C(=O)OC)C21 (stereo not given) | 1.03 | 1.05 | 0.13 | 0.657 | 1.66 | 1.35 | 1.09 | 0.301 (inactive) | 0.802 | 1.05 |
| COC(=O)[C@@]1(Cc2ccc(F)cc2)[C@H]2c3cc(C(=O)N(C)C)[nH]c3C[C@H]2CN1C(=O)c1ccccc1 | 0.0665 [setting not given] | -0.441 [setting not given] | -0.162 [setting not given] | 0.203 [setting not given] | 1.35 | 0.986 | 1.06 | 0.832 [setting not given] (inactive) | 0.656 | -0.236 |
| C[C@@H]1OC=C2[C@@H](O)[C@H]3O[C@H]3C(=O)[C@]23[C@H]1[C@H]1C2=C([C@@H](O)[C@H]4O[C@H]4C2=O)[C@@H]3O[C@@H]1C | -0.532 | 0.0437 | -0.169 | -0.0391 | 0.121 | -0.854 | -0.372 | -0.165 (inactive) | -0.192 | 0.0274 |
